Data as given in the supplement of paper PMC13380429.
Unmarked numbers belong to inactive results.

test system: Vero E6 infected with SARS-CoV-2; assay: inhibition of SARS-CoV-2 cytopathic effect; higher = more antiviral protection, active = above 15; conditions: 10000 nM; 48 h

Structure (SMILES) | inhibition of SARS-CoV-2 cytopathic effect
CN(C)CCNc1nc2cc(O)ccc2c2c1C(=O)c1ccccc1-2 | -23.6%
CC(C)(O)CC(=O)O [beta-hydroxy-beta-methylbutyrate] | -3.42%
CNCc1ccc(C)c(NC(=O)c2ccc(Nc3nc(-c4ccccc4)c4ccccc4n3)cc2)c1 | 61.3% (active)
CCc1cc(O)c(Oc2ccc(C(N)=O)cc2F)cc1F | -0.97%
Nc1ccccc1S(N)(=O)=O [2-aminobenzenesulfonamide] | -0.71%
Cc1ccc(S(=O)(=O)Cc2nc(-c3ccc(C(=O)NCc4cccnc4)cc3)oc2C)cc1 | -16.4%
